# Bioassay records (PubChem BioAssay)
# p53null 39C tox: selectivity test: cytotoxicity in p53 null cells, nonpermissive temperature; H1299 p53-null (neo) cells, 39C, ATPlite viability, 24 h; 55,000 compounds, 0.97% hits; AID 904; Potency, µM (series often up to 46.1 µM), for inactives: at the highest dose activity, negative = cell killing, most hits filed as cytotoxic;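 also: 0% = DMSO only and -100% = full killing by 100 µM tamoxifen; nearly all actives have a fitted effect of over 50% in size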
#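 Temperature-shift cytotoxicity format: compound titrations on p53-null or A138V-expressing H1299 cells held 24 hr at 39C, cell ATP then measured, AC50 from Hill model.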
# HTT-AS act: activates huntingtin-antisense promoter activity. HEK293 HTT-AS promoter firefly luciferase reporter, 24 h; response scale: percent change from vehicle, -100% = no light. Potency, µM (series often up to 57.5 µM), for the others: at the highest dose activity change, positive = activation, actives largely listed as activators. 48,000 compounds, 0.24% hits. AID 1508624; also: nearly all actives have a fitted effect of over 55% in size
#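 Firefly luciferase readout (Dual-Glo, 10 min RT) after 24 h, 37 °C compound exposure (final up to 57.5 uM) of HEK293 reporter cells cultured 24 h beforehand; PTC124 at 50 uM final as control inhibitor; activity scaled vehicle 0%, zero RLU -100%.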
# p53null 32C kill: kills p53 null cells at the permissive temperature. H1299-neo p53 null cells, ATP luminescence, 24 h, 32C. Potency, µM (titrated, usually from 46.1 µM), for the others: at the highest dose activity change, negative = cytotoxicity, most hits filed as cytotoxic. 55,000 compounds, 0.62% hits. AID 903;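 also: 0% = DMSO only and -100% = full killing by 100 µM tamoxifen; nearly all actives have a fitted effect of over 55% in size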
#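 We seeded p53-null H1299-neo cells, incubated them overnight at 37C, and added compounds across a range up to 46 uM. After 24 hours at 32C, ATP reagent was applied for 20 min at room temperature and luminescence recorded.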
# HTT promoter inh: HTT promoter inhibition; HEK293 HTT promoter firefly luciferase reporter, 24 h; Potency, µM (highest dose often 57.5 µM), without a hit: at the highest dose activity change, negative = inhibition, hits mostly inhibitors; 48,000 compounds, 0.93% hits; also: nearly all actives have a fitted effect of over 50% in size
#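 Firefly luciferase readout (Dual-Glo, 10 min RT) after 24 h, 37 °C compound exposure (final up to 57.5 uM) of HEK293 reporter cells cultured 24 h beforehand; PTC124 at 50 uM final as control inhibitor; activity scaled vehicle 0%, zero RLU -100%.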
# * hit, by the source's call; ? = inconclusive; / = no result shown; [ ] = dose if it differs, or a comment. This is a sample that favours compounds with a hit; in the whole collection about 1.9% have one here. Calls follow the shape of the dose curve; as a rule, active = well fitted curve in the direction sought with a large enough effect; inconclusive = small, poorly fitted or top-dose-only effect, or another doubt; inactive = no such curve, though single readings can be large; an effect the other way counts as inactive or inconclusive. Potency is read from the fitted curve at half-maximal effect.
SMILES,p53null 39C tox,HTT-AS act,p53null 32C kill,HTT promoter inh
N#Cc1c(-n2ncnc2-c2cccc(Br)c2)sc2c1CCCCC2,-10%,-13%,1%,?
CC(=O)O[C@]1(C(C)=O)CC[C@H]2[C@@H]3C=C(C)C4=CC(=O)CC[C@]4(C)[C@@H]3CC[C@@]21C,/,-7%,/,-2%
CC(C)(O)CC[C@@H](O)[C@](C)(O)[C@H]1CC[C@@]2(O)C3=CC(=O)[C@@H]4C[C@@H](O)[C@@H](O)C[C@]4(C)[C@@H]3CC[C@]12C,/,-37%,/,-15%
CCOc1ccc(S(=O)(=O)Nc2ccc(O)c(Sc3ncn[nH]3)c2)cc1,4%,/,7%,/
Cc1ccc(Cl)cc1N1CCN(C(=O)c2ccc3nc(N4CCC(C)CC4)sc3c2)CC1,29%,-79%,40%,3.5µM*
CCN(CC)CC(=O)OCC(=O)[C@@]1(O)CC[C@H]2[C@@H]3CCC4=CC(=O)CC[C@]4(C)[C@H]3[C@@H](O)C[C@@]21C,/,-4%,/,-5%
CCc1ccc(CNC(=O)C2CCCN(c3nnc(C)c4c(C)n(-c5ccccc5)nc34)C2)cc1 (stereo unspecified),16µM*,-15%,-24%,-15%
OCCn1cc(-c2ccc3c(c2)CCC3=NO)c(-c2ccncc2)n1,/,-34%,/,?
CCc1ccccc1Nc1nn2c(=O)c3ccc(C(=O)NCc4ccccc4OC)cc3nc2s1,-13%,-25%,7%,-14%
CCn1ccc(NS(=O)(=O)c2ccc(N)cc2)nc1=O,/,-5%,/,3%
Cc1ccc2nc(Cl)c3cc(C(=O)NCCCN(C)Cc4ccccc4)sc3c2c1,?,-13%,?,-12%
CCN1C(=O)c2ccccc2Sc2ccc(NC(=O)Nc3cc(C)cc(C)c3)cc21,10%,-46%,-3%,20µM*
Cc1ccc(-c2ncn(-c3ccc(Nc4nccc(-c5cccc(N6CCOCC6)c5)n4)cc3)n2)cn1,/,1.2µM*,/,69%
O=S(=O)(Nc1cccc(-c2ccc(N3CCCCCC3)nn2)c1)c1ccccc1,?,/,-20%,/
Nc1nc(N)c2nc(-c3cccc(O)c3)c(-c3cccc(O)c3)nc2n1,/,-2%,/,?
CC(C)CC(=O)Nc1n[nH]c2c1CN(C(=O)C1CCN(C)CC1)C2(C)C,/,-48%,/,?
Cc1ccc(C2c3c(-c4cc(C)ccc4O)n[nH]c3C(=O)N2Cc2ccco2)cc1 (stereo unspecified),?,-7%,18µM*,-11%
Cc1cccc(N(C)S(=O)(=O)c2nnc(NC(=O)c3cccs3)s2)c1,-12%,-20%,10%,-12%
Cc1ccc(F)c(NC(=O)Nc2ccc(-c3cccc4[nH]nc(N)c34)cc2)c1,/,-1%,/,23%
COc1ccc(N2CCN(C(=O)c3ccc4nc(N5CCC(C)CC5)sc4c3)CC2)cc1,-9%,-72%,8%,2.2µM*
Cc1cccc(Cn2c(Cc3ccccc3)nc3ccccc32)c1,20µM*,-24%,51%,-20%
COc1ccc(CN(C(=O)c2cc3ccccc3oc2=O)C2CCS(=O)(=O)C2)cc1OC (stereo unspecified),-23%,11µM*,-10%,48%
O=C(NNC(=O)c1ccc(CNS(=O)(=O)c2ccc(F)c(Cl)c2)cc1)c1ccccc1,/,23%,/,31%
COC(=O)C(NC(=O)CCc1c(C)nc2cc(-c3cccc(F)c3)nn2c1C)C(C)C (stereo unspecified),-14%,-66%,-5%,11µM*
CS(=O)(=O)c1ncc(Cl)c(C(=O)N2CCN(c3cccc(Cl)c3)CC2)n1,-95%,-94%,14µM*,?
SMILES,p53null 39C tox,HTT-AS act,p53null 32C kill,HTT promoter inh
Cc1nn(C(C)C(=O)NC2CCC(C)CC2)c(=O)c2c1sc1ccccc12 (stereo unspecified),20µM*,-5%,?,-2%
Cc1cc(Nc2ncnc3ccc(-c4ccc(CNCCS(C)(=O)=O)o4)cc23)ccc1Oc1ccn2ncnc2c1,/,-44%,/,?
Cc1ccc(/C=C/C(=O)Nc2ccccc2C(N)=O)o1,10µM*,4µM*,13µM*,60%
COc1ccc(CNC(=O)C2CCN(c3nnc(-n4cccc4CNc4ccc(C)cc4)s3)CC2)c(OC)c1,-14%,-32%,-3%,?
CN(C)CCN(C)C(=O)c1ccc(NC(=O)Nc2ccc(-c3nc(N4CCOCC4)c4ccn(CC(F)(F)F)c4n3)cc2)cc1,/,-47%,/,?
COc1ccc(NC(=O)Cn2c(SCc3ccc(C)cc3)nc3cccnc32)cc1OC,5µM*,-3%,3.5µM*,?
Cc1ccccc1C(=O)Nc1cccc(NC(=O)c2ccc(C(C)(C)C)cc2)c1,?,11%,13µM*,-11%
CC(C)C(=O)Nc1ccccc1OCc1cc(=O)n2ccccc2n1,11%,-12%,-5%,-1%
C=CC(=O)Nc1cc2c(Nc3ccc(F)c(Cl)c3)ncnc2cc1C#CC(C)(C)N1CCN(C)CC1,/,-16%,/,-3%
Cc1ccc(C(=O)Nc2ccc(C(=O)OCc3cc(=O)n4ccsc4n3)cc2)cc1,-1%,?,-1%,31%
CCN(CC)CCOC(=O)c1ccc(NC(=O)c2nn(-c3ccc(C)cc3)c(=O)c3c2c2ccccc2n3C)cc1,4µM*,-23%,6.3µM*,-17%
CCC1(C)CC(=O)c2c(ccc3oc(C(=O)NCc4ccccc4)c(C)c23)O1 (stereo unspecified),12%,22%,9%,18%
COc1cc(O)ccc1-c1nc2ccc(Br)cn2c1Nc1ccccc1C,20µM*,-41%,?,?
O=C(CSc1nnc(-c2ccc([N+](=O)[O-])cc2)o1)Nc1ccccc1,6.3µM*,1.8µM*,?,67%
Cc1ccccc1CCNC(=O)c1ccc2c(c1)nc1n2CCC(C)C1 (stereo unspecified),?,?,10µM*,72%
O=c1[nH]c(=O)n([C@H]2CCCO2)cc1F,/,-10%,/,-9%
Cc1cc(C)c(NC(=O)CSc2nccn2Cc2ccco2)c(C)c1,20%,5µM*,?,44%
Cc1nc2cc(-c3ccccc3)nn2c(C)c1CCC(=O)N1CCN(c2ccc(F)cc2)CC1,-5%,-75%,-3%,2µM*
CC(C)OC(=O)[C@H](C)N[P@](=O)(OC[C@H]1O[C@@H](n2ccc(=O)[nH]c2=O)[C@](C)(F)[C@H]1O)Oc1ccccc1,/,-11%,/,-3%
O=C(NCCN1CCCCC1)c1ccc(Cn2c(SCc3ccc(F)cc3)nc3cccnc32)cc1,?,?,16µM*,48%
COc1ncc(-c2ccc3nccc(-c4ccnnc4)c3c2)cc1NS(=O)(=O)c1ccc(F)cc1F,/,-36%,/,?
Cc1ccc(CCNC(=O)c2c[nH]c3ccc(S(=O)(=O)Nc4cccc(C(F)(F)F)c4)cc3c2=O)cc1,10%,-43%,1%,16µM*
COc1cccc(-n2c(=O)[nH]cc(C(=O)Nc3ccc4c(c3)OCCO4)c2=O)c1,21%,/,18%,/
COc1ccc(C=Cc2cc(OC)c(OC)c(OC)c2)cc1NC(=O)[C@H](N)CO,/,-37%,/,-26%
